Results as given in PubChem BioAssay (NCATS).
Results filed as inconclusive are left out. Unmarked numbers belong to inactive results. The source made the active and inactive calls. The call rests on the fitted dose curve; in most records, active means well fitted curve in the direction sought with a large enough effect; inconclusive means small, poorly fitted or top-dose-only effect, or another doubt; inactive means no such curve, though single readings can be large; an effect the other way counts as inactive or inconclusive.

Key:
[1] = Viability qHTS for spleen associated tyrosine kinase inhibitor (SYKi) drug resistant MV4-11 cells (AID 1963824); further: nearly all actives have a fitted effect of over 35% in size
In short: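 CellTiter-Glo luminescence, read 10 min after reagent addition, reports viability after a 72 hr compound exposure. Cells are an MV4-11 line made resistant to SYK inhibition, seeded at 500 per well onto compound-containing plates.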

[2] = Cellular viability qHTS for adrenocortical cancer (ACC) cell line SW-13 (AID 1963989); details: SW-13 ACC cells viability, CellTiter-Glo, 48 h; activity (max response): hits give low values; further: nearly all actives have a fitted effect of over 65% in size;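 on activity (max response): cells grown in serum-free medium with ITS supplement; on the % scale 0 is the no-effect control and ±100 the full control effect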
In short: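 Compound titrations (up to 46 uM final, in DMSO) were applied to SW-13 cells for 48 h at 37C/5% CO2. Reading used CellTiter-Glo after 20 min at room temperature; fitted curves yielded IC50 and efficacy.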

[3] = Cellular viability qHTS for adrenocortical cancer (ACC) cell line NCI-H295R (AID 1963990); further: nearly all actives have a fitted effect of over 60% in size
In short: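 Readout: CellTiter-Glo luminescence, 20 min RT. Exposure: 48 h, 37C/5% CO2. Cells: NCI-H295R, ITS-DMEM serum-free. Range: up to 46 uM. Analysis: 4PL fit, IC50 plus efficacy.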
Potency means the concentration at half of the fitted maximal effect.

SMILES | Potency [1] | activity (max response) [2] [%] | Potency [3] | Potency [2]
O=[N+]([O-])c1c2ccccc2cc2ccccc12 | 24.1 µM (active) | 8.46 | inactive | –
CCCN1CCC[C@@H]2Cc3nc(N)ncc3C[C@H]21 | inactive | 3.03 | inactive | –
CC1=C2C[C@H]3[C@@H](CC=C4C[C@@H](O)CC[C@@]43C)[C@@H]2CC[C@]12O[C@@H]1C[C@H](C)CN[C@H]1[C@H]2C | 14.8 µM (active) | -8.25 | inactive | –
C[C@H](Nc1ncnc2nc[nH]c12)c1nc2ccc(F)cc2c(=O)n1-c1ccccc1 | 0.651 µM (active) | -19.1 | inactive | –
COC(C)(C)CCCC(C)C/C=C/C(C)=C/C(=O)OC(C)C (centres undefined) | inactive | 12.4 | inactive | –
c1ccc2c(c1)OCC(C1=NCCN1)O2 (centres undefined) | inactive | – | 13 µM (active) | –
C#CCOC(C(=O)OCCN(C)C)(c1ccccc1)c1ccccc1 | inactive | 15.9 | inactive | –
CCCCOC(=O)c1ccccc1C(=O)OCc1ccccc1 | 17.2 µM (active) | 0.138 | inactive | –
COc1ccc2c3c1O[C@H]1[C@@H](O)C=C[C@H]4[C@@H](C2)N(C)CC[C@@]341 | 30 µM (active) | – | 10 µM (active) | 14.1 µM (active)
CN1[C@H]2CC(O)C[C@H]1[C@H]1O[C@H]12 (some centres undefined) | inactive | – | inactive | –
Cc1ccc(-c2nc3ccc(C)cn3c2CC(=O)N(C)C)cc1 | inactive | -1.33 | inactive | –
COc1c2c(cc3c1OCO3)CCN(C)C2 | inactive | -10 | inactive | –
COc1ccc(C(c2ccc(OC)cc2)C(Cl)(Cl)Cl)cc1 | 21.5 µM (active) | – | 28.2 µM (active) | 28.2 µM (active)
COc1cc(CCN)cc(OC)c1OC | inactive | -7.31 | inactive | –
COc1cc(CC(C)N)cc2c1OCO2 (centres undefined) | inactive | -21.8 | inactive | –
CN1C(=O)[C@@H](NC(=O)c2cc3ccccc3[nH]2)N=C(c2ccccc2)c2ccccc21 | 4.22 µM (active) | -6.85 | inactive | –
CCN(CC)CCc1c[nH]c2ccccc12 | inactive | -11.9 | inactive | –
CN(C)C(=S)SSC(=S)N(C)C | 4.73 µM (active) | – | 25.9 µM (active) | –
CC[C@@H](CO)NC(=O)[C@@H]1C=C2c3cccc4c3c(cn4C)C[C@H]2N(C)C1 | 9.44 µM (active) | -2.39 | inactive | –
